C8 TRAIL sens – caspase-8 TRAIL sensitization. NB7+C8 cells + TRAIL, ATPlite viability luminescence. inhibition (viability loss, TRAIL sensitization), % at 10 µM. 1% of 360,000 active;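 active means compounds causing at least 50% loss of cell viability in the single-dose screen, relative to plate controls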
PPC-1+TRAIL kill – kills PPC-1 cancer cells in the presence of TRAIL | cell killing (% activity), % at 4 µM or 5 µM | PPC-1 cells + TRAIL, ATPLite viability luminescence | AID 1443 | 0.41% of 220,000 active;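 active means cell killing above 50% in the first pass at 4 µM, then a duplicate retest at 5 µM averaging 50% or more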;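 further: plate controls were cells with TRAIL plus DMSO for no effect and medium-only wells lacking cells for full effect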
Platelet DG rel – platelet dense granule release activity. human platelet-rich plasma, SFLLRN dense granule ATP release, luminescence. inhibition, %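 (compounds screened at 7.5 µM in platelet-rich plasma)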. 0.22% of 300,000 active. AID 1663;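 active means mean replicate score, as percent of positive control, at or above 50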
TROY NFkB inh – TROY signaling inhibition; inhibition, % at 10 µM; AID 1347056; Q293 LMP1-TROYcd NF-kB luciferase reporter, 4 h; 0.98% of 360,000 active;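 active means compounds whose plate-normalised and pattern-corrected inhibition of the luciferase reporter signal at the single screening dose is 50% or more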
HSP90 inh – inhibitors of HSP90 luciferase refolding in rabbit reticulocyte lysate; luciferase refolding luminescence, 3 h; inhibition, % at 5.6 µM; 0.91% of 290,000 active; AID 1789;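 active means inhibition above the screen-wide mean plus 3 SD, computed separately per campaign, cut at about 16% in these data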;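 further: 0% = DMSO wells and 100% = 60 µM geldanamycin wells; inhibitors lower the luminescence because luciferase stays unfolded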
TWEAK Fn14 block – TWEAK-Fn14 signaling inhibition; inhibition, % at 10 µM; TWEAK-stimulated Fn14 reporter cells, luciferase luminescence, 8 h; 2% of 360,000 active; in the data active means inhibition above about 50%
Starred values were filed as active, the others as inactive; . = not tested or not shown. The list is not random: actives were taken first. Their share in the collection is about 3.5%.

SMILES	C8 TRAIL sens	PPC-1+TRAIL kill	Platelet DG rel	TROY NFkB inh	HSP90 inh	TWEAK Fn14 block
CC(C)c1nc(N2CCN(C(=O)c3ccco3)CC2)c(C#N)c2c1COC(C)(C)C2	6.5	.	20.1	29.6	1.1	-1.5
CN(C)CCCN(C(=O)c1cc2cc([N+](=O)[O-])ccc2s1)c1nc2cc3c(cc2s1)OCCO3	91.3*	.	0.1	63.8*	.	-334.3
Cc1cc(C(=O)COC(=O)c2ccc[nH]c2=O)c(C)n1-c1ccccc1F	58.6*	41.7	1.0	33.1	4.9	59.5*
O=C1C(Cl)=C(NC(=O)c2ccccc2)C(=O)C(Cl)=C1NC(=O)c1ccccc1	10.6	.	3.1	9.6	70.9*	24.1
Cc1ccccc1CN1C(=O)[C@@H]2Cc3c([nH]c4ccccc34)C(C)(C)N2C1=O	10.8	.	3.8	20.7	.	41.6
Cc1cc(C(=O)NNC(=O)c2ccc(Cl)cc2Cl)c(C)o1	10.7	.	-5.8	-9.3	.	10.2
Cc1ccc(C(=O)Oc2oc(-c3ccccc3)nc2C=Nc2ccc(N(C)C)cc2)cc1	31.7	55.8*	2.3	-23.8	8.9	30.7
Cc1ccc(NC(=O)c2ccc3nsnc3c2)c(Cl)c1	58.2*	.	8.9	12.1	10.4	44.8
CC1=NN(c2ccc(Cl)cc2)C(=O)C1C(c1cccc(O)c1)c1c(C)[nH]n(-c2ccc(Cl)cc2)c1=O (stereo not given)	3.7	5.5	-1.4	39.9	11.4	50.0*
O=C(Nc1ccncc1)c1ccc(Cl)c(S(=O)(=O)N2CCCCC2)c1	13.7	.	1.5	17.4	.	38.6
Nc1ccccc1Nc1cccc(C(F)(F)F)c1	-5.0	-16.5	-3.6	18.6	-3.5	50.3*
CCOc1ccc(S(=O)(=O)N2CCCCC2)cc1NC(=O)Cc1ccccc1	23.8	.	.	51.2*	.	29.7
Cc1oc2ccc(O)cc2c1C(=O)c1ccc(F)cc1	-5.9	.	5.1	-52.1	.	6.5
CCOC(=O)C1CCN(C(=O)c2cccc(S(=O)(=O)N(C)C3CCCCC3)c2)CC1	-7.0	.	-4.2	10.1	.	0.1
O=C(NCCCN1CCCC1=O)c1nnc(Cc2c(F)cccc2Cl)o1	-10.5	4.6	0.0	9.2	2.5	-5.5
O=C1NC[C@@H](CCCCN2C[C@H](Cc3ccc(O)cc3)N(CCC3CCCCC3)C(=O)C2=O)N(Cc2ccccc2)C1=O	12.6	.	.	-8.2	.	11.4
O=C(NCCc1ccc(C(F)(F)F)cc1)C1CC(=O)N(Cc2ccccc2)C1 (stereo not given)	-10.8	.	.	0.6	.	2.6
N#Cc1ccccc1N/C=C/C(=O)c1ccc(Cl)cc1	50.6*	.	-1.5	-56.0	.	34.9
Cc1ccc(C(=O)Nc2nnc(SCC(=O)N3CCCc4ccccc43)s2)cc1	97.3*	95.1*	7.1	14.8	1.8	55.5*
Oc1cccc(/C=N/Nc2nn3cnnc3c3ccccc23)c1	38.5	28.5	56.8*	16.8	2.1	11.5
CCCCC(=O)Nc1nnc(C)s1	-5.5	23.7	-0.7	-6.0	-1.8	8.2
O=C(COC(=O)c1cccc(S(=O)(=O)N2CCOCC2)c1)Nc1ccc2c(c1)OCO2	4.1	7.0	-1.1	-1.0	-0.5	-4.9
Cc1c(C(=O)NCc2cccnc2)sc2nc(-c3ccccc3)cn12	14.6	.	2.8	-40.7	7.6	-24.2
CCOC(=O)N(C)c1c(CC)nc2c(OCc3cc(Cl)cc(Cl)c3)cccn12	5.7	.	.	-1.7	.	-4.6
Nc1cccc2c1C(=O)N(C(=O)/C=C/c1cccc(Br)c1)C2=O	-12.4	-1.4	-28.0	-15.6	1.0	53.5*
SMILES	C8 TRAIL sens	PPC-1+TRAIL kill	Platelet DG rel	TROY NFkB inh	HSP90 inh	TWEAK Fn14 block
C#CCOCCOCCOCCNc1nc(N2CCN(C(=O)CCCCCCCCCCNC(=O)[C@H]([C@@H](C)CC)n3cc(CCCCCN)nn3)CC2)nc(N2CCN(C(=O)CCCCCCCCCCNC(=O)[C@H]([C@@H](C)CC)n3cc(CCCCN=C(N)N)nn3)CC2)n1	50.9*	.	.	38.9	.	41.8
COc1cc(C(=O)Nc2ccccn2)cc(OC)c1OC	-1.4	35.6	-11.0	13.5	2.7	5.3
COc1ccc(S(=O)(=O)N2CCOCC2)cc1NC(=O)CSc1ncccn1	-5.5	.	.	-10.4	.	-7.7
CNS(=O)(=O)c1cccc(C(=O)OCC(=O)Nc2ccc(N3CCCCC3)cc2)c1	-2.3	15.3	-4.0	2.1	3.3	-8.2
C=CC[C@@H](CC(=O)N[C@H](CO)Cc1ccccc1)C(=O)N[C@H](COC(=O)[C@H](CC=C)CC(=O)OC(C)(C)C)Cc1c[nH]c2ccccc12	-2.1	.	.	24.7	.	21.9
c1ccc(CNc2ccc(N3CCOCC3)cc2)cc1	-0.8	.	.	65.0*	.	31.8
CCOC(=O)C1CCC(C(=O)OCC)N1c1ccc(C=O)cc1 (stereo not given)	-9.4	.	.	2.8	.	12.2
Cc1c(C(=O)NCc2cccc(C(F)(F)F)c2)sc(=O)n1Cc1ccc(F)cc1	-8.4	.	.	3.8	.	-12.8
CCOC(=O)c1ccc(N=c2sc(C(=O)OC)cc(=O)n2-c2ccc(C(=O)OCC)cc2)cc1	64.7*	-4.1	-1.1	20.5	3.4	54.1*
COc1ccc(CN(C(=O)c2ccco2)c2ccc(Br)cc2)cc1OC	-8.1	-8.2	-4.6	-2.2	-3.4	-12.1
Cc1ccnc(NC(=O)c2oc3ccccc3c2C)c1	65.7*	.	3.5	1.5	.	50.7*
CCCc1nc2ccccc2c(C(=O)OCC(=O)NC2CC2)c1CC	17.1	.	.	-1.4	.	11.8
CCCCn1nc(C(=O)Nc2ccc3c(c2)OCO3)c2ccccc2c1=O	7.5	.	.	-37.4	.	-22.7
Cc1nn(-c2ccccc2)c2nc(C(Cl)(Cl)Cl)[nH]c(=O)c12	-17.7	-0.2	3.9	51.2*	1.1	12.4
O=C(C=Cc1ccccc1)c1c[nH]c2ccccc2c1=O	23.6	.	.	3.3	.	78.0*
COc1ccc2cc3cc(C(=O)NCCCN4CCc5ccccc5C4)sc3nc2c1	-5.8	23.8	-6.9	-51.9	-3.7	-69.9
Cc1ccc(Cn2c(C(C)Nc3nc(-c4ccc(F)cc4)cs3)nc3cc(Cl)c(Cl)cc32)cc1 (stereo not given)	15.7	.	0.5	45.4	.	51.9*
O=C1C=CC(=Nc2ccc3c(c2)Cc2cc(F)ccc2-3)O1	1.0	.	.	10.8	.	56.3*
